Shown are actives, neighbours in structure and some others; about 0.52% of the full set was active somewhere.
GCN5L2 inh-1 = inhibitors of human GCN5L2 histone acetyltransferase. actives 0.21% (n = 390,000). GCN5L2 HAT assay, ThioGlo1 CoA-SH fluorescence. AID 504327. Potency, µM (highest dose often 58.9 µM), for the others: at the highest dose activity change, negative = inhibition, actives largely listed as inhibitors. Q92830; further: potency means the concentration at half of the fitted maximal effect; on the % scale 0 is the no-effect control and ±100 the full control effect
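Fluorescence readout, Ex340nm/Em540nm: ThioGlo1 (50uM final) reacts with free CoA thiol released as 20nM GCN5L2 acetylates H3(1-25) peptide (75uM) using acetyl-CoA (70uM). Compound and enzyme sat 15 min beforehand; 20 min room-temperature reaction.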
PGK inhibitor = T. brucei PGK inhibition | P07378 | PGK/GAPDH coupled, Kinase-Glo luminescence, 60 min | Potency, µM (top dose mostly 57.5 µM), without a hit: at the highest dose activity change, negative = inhibition, usual class: inhibitors | actives 0.043% (n = 380,000); further: potency means the concentration at half of the fitted maximal effect; on the % scale 0 is the no-effect control and ±100 the full control effect; nearly all actives have a fitted effect of over 60% in size
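Recombinant glycosomal PGK reaction used 1,3-bisphosphoglycerate generated in-well by GAPDH (100nM final) in 100mM TEA pH 7.6, 5mM MgCl2, 0.01% Tween-20. After 60 minutes at room temperature, ATP was read by Kinase-Glo Plus luminescence end-point.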
Tb PFK inh-1 = T. brucei PFK enzyme inhibition; O15648; T. brucei PFK, ADP-Glo luminescence; Potency, µM (highest dose often 57.5 µM), inactives show at the highest dose activity, negative = inhibition, hits mostly inhibitors; actives 0.17% (n = 330,000); AID 485367;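 further: potency means the concentration at half of the fitted maximal effect; 0% = uninhibited 1x PFK enzyme wells and -100% = no-enzyme wells; nearly all actives have a fitted effect of over 60% in size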
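PFK 1.25 nM, F6P 0.5 mM, ATP 0.1 mM, 0.1 M TEA pH 8.0, 5 mM MgCl2, 0.01% Tween20, 0.1% BSA; 45 min RT. ADP-Glo readout. qHTS titration up to 57 uM; curves fitted, compounds curve-classed.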
GLS inh = glutaminase GLS (human) inhibition | GLS enzymatic activity, qHTS titration | O94925 | Potency, µM (top dose mostly 45.5 µM), for the others: at the highest dose activity change, negative = inhibition, actives largely listed as inhibitors | actives 0.21% (n = 410,000); further: potency means the concentration at half of the fitted maximal effect; on the % scale 0 is the no-effect control and ±100 the full control effect
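Compounds were pin-transferred onto hKGA, after which L-glutamine (1 mM solution) and a detection mix of glutamate oxidase, HRP and Amplex Red were added. Initial and 30 min RT fluorescence reads were collected.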
USP2a block = USP2a (human) protease inhibition | O75604 | USP2 core, Ub-CHOP2 coupled fluorogenic reporter, 485/531 | Potency, µM (doses to about 38.3 µM), without a hit: at the top dose activity change, negative = inhibition, usual class: inhibitors | actives 0.01% (n = 330,000) | AID 463254;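 further: potency means the concentration at half of the fitted maximal effect; plate controls were DMSO wells for no effect and full inhibition by NEM control for full effect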
Target sequence (O75604 whole entry, looked up): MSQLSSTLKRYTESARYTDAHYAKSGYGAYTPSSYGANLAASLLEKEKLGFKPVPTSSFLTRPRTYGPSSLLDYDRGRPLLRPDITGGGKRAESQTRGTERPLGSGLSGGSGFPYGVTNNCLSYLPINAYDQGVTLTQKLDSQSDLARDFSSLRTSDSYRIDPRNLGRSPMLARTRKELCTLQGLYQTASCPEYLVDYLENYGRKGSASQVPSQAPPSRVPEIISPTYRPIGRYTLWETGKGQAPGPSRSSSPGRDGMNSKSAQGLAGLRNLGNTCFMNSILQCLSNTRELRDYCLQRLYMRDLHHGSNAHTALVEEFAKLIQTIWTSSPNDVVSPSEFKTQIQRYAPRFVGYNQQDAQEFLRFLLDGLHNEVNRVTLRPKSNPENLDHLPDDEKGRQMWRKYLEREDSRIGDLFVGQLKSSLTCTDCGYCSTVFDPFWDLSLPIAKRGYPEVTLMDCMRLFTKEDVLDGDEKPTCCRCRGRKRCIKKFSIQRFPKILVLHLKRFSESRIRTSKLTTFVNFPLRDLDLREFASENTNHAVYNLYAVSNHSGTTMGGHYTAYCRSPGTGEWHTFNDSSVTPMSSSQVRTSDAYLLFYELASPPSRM
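Cell-free coupled assay: 10nM USP2 core preincubated 30min RT with compound in Tris-HCl pH 8.0/CaCl2/CHAPS buffer, then 25nM Ub-CHOP2 and 25nM reporter substrate; fluorescence (Ex 485/Em 531) read after 60min RT, normalized to NEM inhibition, concentration-response curves fitted.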
TbPFK ATP = Tb phosphofructokinase inhibition, orthogonal luminescence; Tb PFK enzyme, ATP depletion, Kinase-Glo Plus luminescence; actives 47% (n = 1,100); shares compounds with Tb PFK inh-1; Potency, µM (series often up to 57.5 µM), for the others: at the top dose inhibition; AID 504636; calls by dose curve; further: potency means the concentration at half of the fitted maximal effect; nearly all actives have a fitted effect of over 60% in size
Tb PFK inh-2 = T. brucei PFK enzyme inhibition, hit validation | shares compounds with Tb PFK inh-1 | actives 41% (n = 1,100) | purified T. brucei PFK, ADP-Glo luminescence, 45 min | Potency, µM (highest dose often 57.5 µM), inactives show top-dose activity change, negative = inhibition, most hits filed as inhibitors;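 further: potency means the concentration at half of the fitted maximal effect; plate controls were full PFK enzyme control for no effect and no enzyme control for full effect; nearly all actives have a fitted effect of over 60% in size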
GCN5L2 inh-2 = confirmation of human GCN5L2 histone acetyltransferase inhibitors; shares compounds with GCN5L2 inh-1; GCN5L2 HAT, ThioGlo1 CoA fluorescence, 20 min; Potency, µM, actives largely listed as inhibitors; actives 70% (n = 140)
Starred values were filed as active, the others as inactive; i = inactive; ? = inconclusive; · = no result shown; [ ] = another dose, or the depositor's remark. Unless noted, the call rests on the fitted dose curve; in most records, active means well fitted curve in the direction sought with a large enough effect; inconclusive means small, poorly fitted or top-dose-only effect, or another doubt; inactive means no such curve, though single readings can be large; an effect the other way counts as inactive or inconclusive.

SMILES	GCN5L2 inh-1	PGK inhibitor	Tb PFK inh-1	GLS inh	USP2a block	TbPFK ATP	Tb PFK inh-2	others
O=C(O)CCc1nn2cc(-c3ccccc3)nc2[nH]c1=O	?	-5%	?	-5%	-1%	-3%	10%	GCN5L2 inh-2=32*
CNC(=S)N1CCN(c2ccc(Cl)c(Cl)c2)CC1	-23%	i	27µM*	-23%	2%	13µM*	27µM*
COc1ccc(N=C2SC(C(N)=O)CC(=O)N2Cc2ccc3c(c2)OCO3)cc1 (configuration not stated)	2%	?	?	-19%	11%	1.7µM*	?
CNC[C@H](O)c1ccc(OC(=O)C(C)(C)C)c(OC(=O)C(C)(C)C)c1	?	·	·	-4%[20 µM]	·	·	·
CC(=O)NC1=NN(C(C)=O)C(C)(c2ccccc2)S1 (configuration not stated)	-3%	-5%	?	13%	2%	1%	-1%
CC(C)OCCCNC(=S)Nc1ccc(S(N)(=O)=O)cc1	-5%	i	27µM*	-20%	1%	6.7µM*	13µM*
O=S(=O)(c1ccc(NC(=S)NCc2ccc(F)cc2)cc1)N1CCOCC1	-1%	7%	24µM*	3%	-1%	12µM*	30µM*
C#Cc1cccc2c1c(C(=O)c1ccc(Cn3c(C)nc4cnccc43)c(F)c1)cn2C(=O)N(C)C	1%	·	·	·	·	·	·
Cc1ccc(NC2c3ncccc3C(=O)N2Cc2cccs2)cc1C (configuration not stated)	-8%	3%	?	17%	3%	20%	-20%
COC(=O)C1=C(c2ccc(OC)c(OC)c2)C[C@@H]2CC[C@H]1N2C(=O)NCc1ccco1	3%	i	-2%	-12%	1%	·	·
CN(C(=O)Cc1ccc(Cl)c(Cl)c1)[C@H](CN1CCCC1)c1ccccc1	7%	·	·	·	·	·	·
Cc1ccc(NS(=O)(=O)c2ccc(OCC(=O)N3CCN(C)CC3)cc2)cc1	-1%	6%	-2%	12%	0%	·	·
O=C(Nc1ccc(Cl)cc1)Nc1nccs1	-5%	-4%	-9%	22%	1%	·	·
N#Cc1sc(NCc2ccccn2)nc1Cl	-4%	3%	?	-7%	4%	?	?
O=C1CCC(C(=O)Nc2cccc(S(=O)(=O)Nc3ccccc3F)c2)=NN1	?	-7%	?	-11%	-2%	3.4µM*	9.5µM*	GCN5L2 inh-2=11*
CN1C2CCCC1CC(=O)C2	-3%	·	·	·	·	·	·
O=C(COC(=O)c1cc2c(s1)CCC2)Nc1ccc(F)cc1	?	?	11µM*	30%	0%	?	?
CCCNC(=O)Cn1sc2nc(C)cc(C)c2c1=O	28µM*	2%	8.5µM*	35%	-2%	?	8.5µM*
NS(=O)(=O)c1ccc(NC(=S)NCc2ccc(F)cc2)cc1	-1%	-8%	24µM*	4%	0%	11µM*	24µM*
Cc1ccc(/C=C2/NC(=O)N(c3ccccc3)C2=O)o1	?	-3%	?	5%	5%	?	?
O=C(Cc1ccccc1)OCC(=O)c1ccccc1	1%	0%	1%	7%	1%	·	·
NCC(=O)c1ccccc1	-15%	-3%	·	16%	·	·	·
CC1CC(C)CN(C(=O)C2CCC(CNc3c(N4CCCCC4)c(=O)c3=O)CC2)C1 (configuration not stated)	?	i	-5%	21%	1%	·	·
O=C(NCc1cccc(Cl)c1)c1ccc(N2CC3CC(C2)c2cccc(=O)n2C3)c(NC(=O)c2cccnc2)c1 (configuration not stated)	-2%	-10%	?	-3%	0%	?	?
Cc1cc(C(=O)NNC(=O)Cc2ccc(Cl)c(Cl)c2)c(C)o1	2%	-1%	27µM*	-4%	-1%	12µM*	30µM*
SMILES	GCN5L2 inh-1	PGK inhibitor	Tb PFK inh-1	GLS inh	USP2a block	TbPFK ATP	Tb PFK inh-2	others
Cc1ccc(C(=O)Nc2cccc([N+](=O)[O-])c2)cc1S(=O)(=O)Nc1cccc(C(=O)O)c1	-18%	0%	19µM*	5%	0%	7.6µM*	19µM*
Cc1nn(Cc2ccccc2)c(C)c1C(=O)NCc1ccccc1	-13%	-1%	2%	-3%	-1%	·	·
CCCCC(=O)Nc1ccc(F)c(Cl)c1	-9%	-5%	?	-28%	3%	?	-12%
Fc1ccc(C2CC(c3ccco3)=Nc3ccccc3S2)cc1 (configuration not stated)	-21%	-4%	?	0%	1%	7%	-12%
Nc1nn2cc(-c3ccccc3)nc2c2ccccc12	-8%	-11%	?	1%	-1%	0%	?
CC1C(=O)OC2O[C@]3(C)CC[C@H]4C(C)CCC1[C@]24OO3 (some centres not stated)	11%	·	·	·	·	·	·
COC(=O)COc1ccc(C(c2c(C)[nH][nH]c2=O)c2c(C)[nH][nH]c2=O)cc1	?	-5%	-20%	4%	1%	·	·
CCCc1cc(N2CCN(c3ccc(OC)cc3)CC2)n2cnnc2n1	-3%	2%	·	35%	·	·	·
N#Cc1c(N)nc2c(c1N)CC(COc1ccccc1)O2 (configuration not stated)	-6%	i	?	4%	1%	13%	15%
ClC(Cl)(c1nnnn1-c1ccccc1)c1nnnn1-c1ccccc1	22µM*	-5%	11µM*	10µM*	1%	3.4µM*	11µM*	GCN5L2 inh-2=8.1*
Cc1ccc(C(=O)NC(=S)Nc2ccc(-c3ccc(CO)o3)cc2)cc1	-26%	i	?	2%	-6%	5%	0%
NNC(=O)CNc1cccc(Br)c1	-12%	-6%	15µM*	22%	0%	21µM*	?
CC(=O)N(C)Cc1ccc(C(=O)CCl)cc1	-4%	-7%	?	8%	1%	2.4µM*	3µM*
CC[C@H](Oc1ccc(Cl)cc1)C(=O)OC1C[C@H]2CC[C@@H](C1)N2C (some centres not stated)	-7%	·	·	·	·	·	·
CN1CCCCC1c1cccnc1 (configuration not stated)	-8%	·	·	·	·	·	·

High-throughput results (PubChem BioAssay)
